# Screen size: about 5,500 compounds; about 2,000 (36%) were called active. About 18% were inconclusive and are not listed. The list shows a part of the results. A number with no mark means an inactive call. Rule as the data show it: active = normalized growth mostly below about 0.91 (no sharp cut-off); inconclusive = no clear call, values can overlap the other calls; inactive = mostly above about 0.92.
# Test: chemical genetic growth profiling, strain panel (AID 1159580);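 also: tested at 20 µM; growth read once vehicle control cultures reached saturation at 30 °C; 1 = growth at the plate median or of vehicle wells; lower values mean less growth of the strain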
# Conditions: growth OD
smiles,measurement,setting,value
O=C1C=CC2=C3c4cc(O)c(O)cc4CC3(O)COC2=C1O (centres undefined),normalized growth,"S. cerevisiae deletion strains, locus YJR043C, strain POL32, hits give low values",0.868
same,normalized growth,"S. cerevisiae deletion strains, locus YJR066W, strain TOR1, hits give low values",0.953
same,normalized growth,"S. cerevisiae deletion strains, locus YJR075W, strain HOC1, hits give low values",0.981
same,normalized growth,"S. cerevisiae deletion strains, locus YKL009W, strain mrt4, hits give low values",1.16 [resistant] (active)
same,normalized growth,"S. cerevisiae deletion strains, locus YKL068W, hits give low values",1.02
same,normalized growth,"S. cerevisiae deletion strains, locus YKL085W, strain MDH1 (second series), hits give low values",1.02
same,normalized growth,"S. cerevisiae deletion strains, locus YKL085W, strain MDH1, hits give low values",1.02
same,normalized growth,"S. cerevisiae deletion strains, locus YKL160W, strain elf1, hits give low values",1.01
same,normalized growth,"S. cerevisiae deletion strains, locus YKL190W, strain CNB1, hits give low values",0.908 (active)
same,normalized growth,"S. cerevisiae deletion strains, locus YKR001C, strain vps1, hits give low values",1.06
same,normalized growth,"S. cerevisiae deletion strains, locus YKR026C, strain gcn3, hits give low values",1.05
same,normalized growth,"S. cerevisiae deletion strains, locus YKR091W, strain srl3, hits give low values",1.04
same,normalized growth,"S. cerevisiae deletion strains, locus YLL001W, strain dnm1, hits give low values",1
same,normalized growth,"S. cerevisiae deletion strains, locus YLL026W, hits give low values",1.02
same,normalized growth,"S. cerevisiae deletion strains, locus YLL041C, strain sdh2, hits give low values",1.02
same,normalized growth,"S. cerevisiae deletion strains, locus YLR027C, strain aat2, hits give low values",1.01
same,normalized growth,"S. cerevisiae deletion strains, locus YLR039C, strain RIC1, hits give low values",0.848
same,normalized growth,"S. cerevisiae deletion strains, locus YLR058C, strain SHM2, hits give low values",0.92
same,normalized growth,"S. cerevisiae deletion strains, locus YLR102C, strain apc9, hits give low values",1.03
same,normalized growth,"S. cerevisiae deletion strains, locus YLR113W, strain HOG1, hits give low values",1.06
same,normalized growth,"S. cerevisiae deletion strains, locus YLR221C, strain rsa3, hits give low values",0.992
same,normalized growth,"S. cerevisiae deletion strains, locus YLR258W, strain gsy2, hits give low values",0.996
same,normalized growth,"S. cerevisiae deletion strains, locus YLR262C, strain YPT6 (second series), hits give low values",0.875
same,normalized growth,"S. cerevisiae deletion strains, locus YLR262C, strain YPT6, hits give low values",0.931
same,normalized growth,"S. cerevisiae deletion strains, locus YLR268W, strain sec22, hits give low values",1.01
same,normalized growth,"S. cerevisiae deletion strains, locus YLR320W, strain mms22, hits give low values",1.04
same,normalized growth,"S. cerevisiae deletion strains, locus YLR330W, strain CHS5, hits give low values",1.01
same,normalized growth,"S. cerevisiae deletion strains, locus YLR342W, strain FKS1 (second series), hits give low values",0.86
same,normalized growth,"S. cerevisiae deletion strains, locus YLR342W, strain FKS1, hits give low values",0.994
same,normalized growth,"S. cerevisiae deletion strains, locus YLR357W, strain rsc2, hits give low values",0.88
same,normalized growth,"S. cerevisiae deletion strains, locus YLR370C, strain arc18, hits give low values",0.977
same,normalized growth,"S. cerevisiae deletion strains, locus YLR371W, strain rom2, hits give low values",0.96
same,normalized growth,"S. cerevisiae deletion strains, locus YLR384C, strain iki3, hits give low values",1.02
same,normalized growth,"S. cerevisiae deletion strains, locus YLR418C, strain cdc73, hits give low values",0.954
same,normalized growth,"S. cerevisiae deletion strains, locus YML016C, strain PPZ1, hits give low values",0.938
same,normalized growth,"S. cerevisiae deletion strains, locus YML032C, strain rad52, hits give low values",1.05
same,normalized growth,"S. cerevisiae deletion strains, locus YML120C, strain ndi1, hits give low values",1.02
same,normalized growth,"S. cerevisiae deletion strains, locus YML124C, strain tub3, hits give low values",1.03
same,normalized growth,"S. cerevisiae deletion strains, locus YMR058W, strain fet3, hits give low values",0.611 (active)
same,normalized growth,"S. cerevisiae deletion strains, locus YMR078C, strain ctf18, hits give low values",1.05
same,normalized growth,"S. cerevisiae deletion strains, locus YMR125W, strain sto1, hits give low values",1.11
same,normalized growth,"S. cerevisiae deletion strains, locus YMR129W, hits give low values",1.03
same,normalized growth,"S. cerevisiae deletion strains, locus YMR205C, strain PFK2, hits give low values",1.05
same,normalized growth,"S. cerevisiae deletion strains, locus YMR223W, strain ubp8, hits give low values",1.01
same,normalized growth,"S. cerevisiae deletion strains, locus YMR263W, strain SAP30, hits give low values",0.965
same,normalized growth,"S. cerevisiae deletion strains, locus YMR307W, strain GAS1, hits give low values",0.815
same,normalized growth,"S. cerevisiae deletion strains, locus YNL067W, strain RPL9B, hits give low values",0.956
same,normalized growth,"S. cerevisiae deletion strains, locus YNL071W, strain lat1, hits give low values",1.04
same,normalized growth,"S. cerevisiae deletion strains, locus YNL128W, strain TEP1, hits give low values",0.845 (active)
same,normalized growth,"S. cerevisiae deletion strains, locus YNL183C, strain NPR1, hits give low values",0.983
same,normalized growth,"S. cerevisiae deletion strains, locus YNL209W, strain ssb2, hits give low values",0.831 (active)
same,normalized growth,"S. cerevisiae deletion strains, locus YNL233W, strain BNI4, hits give low values",0.97
same,normalized growth,"S. cerevisiae deletion strains, locus YNL248C, strain rpa49, hits give low values",1.03
same,normalized growth,"S. cerevisiae deletion strains, locus YNL250W, strain rad50, hits give low values",1
same,normalized growth,"S. cerevisiae deletion strains, locus YNL271C, strain bni1, hits give low values",1.01
same,normalized growth,"S. cerevisiae deletion strains, locus YNL298W, strain CLA4, hits give low values",1.01
same,normalized growth,"S. cerevisiae deletion strains, locus YNL307C, strain MCK1, hits give low values",1.02
same,normalized growth,"S. cerevisiae deletion strains, locus YNL322C, strain KRE1 (second series), hits give low values",1.05
same,normalized growth,"S. cerevisiae deletion strains, locus YNR049C, strain mso1, hits give low values",1.05
same,normalized growth,"S. cerevisiae deletion strains, locus YNR052C, strain pop2, hits give low values",1.01
same,normalized growth,"S. cerevisiae deletion strains, locus YOL012C, strain htz1",0.462
same,normalized growth,"S. cerevisiae deletion strains, locus YOL147C, strain pex11, hits give low values",1.03
same,normalized growth,"S. cerevisiae deletion strains, locus YOR001W, strain rrp6, hits give low values",1.01
same,normalized growth,"S. cerevisiae deletion strains, locus YOR061W, strain CKA2, hits give low values",0.977
same,normalized growth,"S. cerevisiae deletion strains, locus YOR069W, strain VPS5, hits give low values",0.992
same,normalized growth,"S. cerevisiae deletion strains, locus YOR070C, strain gyp1, hits give low values",0.969
same,normalized growth,"S. cerevisiae deletion strains, locus YOR080W, strain dia2, hits give low values",1.04
same,normalized growth,"S. cerevisiae deletion strains, locus YOR083W, strain WHI5, hits give low values",0.965
same,normalized growth,"S. cerevisiae deletion strains, locus YOR106W, strain vam3, hits give low values",0.811 (active)
same,normalized growth,"S. cerevisiae deletion strains, locus YOR136W, strain idh2, hits give low values",1.05
same,normalized growth,"S. cerevisiae deletion strains, locus YOR144C, strain elg1, hits give low values",1.03
same,normalized growth,"S. cerevisiae deletion strains, locus YOR184W, strain ser1, hits give low values",1.04
same,normalized growth,"S. cerevisiae deletion strains, locus YOR231W, strain MKK1, hits give low values",1.02
same,normalized growth,"S. cerevisiae deletion strains, locus YOR265W, strain rbl2, hits give low values",1.02
same,normalized growth,"S. cerevisiae deletion strains, locus YOR270C, strain vph1, hits give low values",0.956
same,normalized growth,"S. cerevisiae deletion strains, locus YOR290C, strain snf2, hits give low values",0.985
same,normalized growth,"S. cerevisiae deletion strains, locus YOR316C, strain cot1, hits give low values",1.04
same,normalized growth,"S. cerevisiae deletion strains, locus YPL051W, strain arl3, hits give low values",0.884 (active)
same,normalized growth,"S. cerevisiae deletion strains, locus YPL078C, strain atp4, hits give low values",1.01
same,normalized growth,"S. cerevisiae deletion strains, locus YPL106C, strain sse1, hits give low values",0.99
same,normalized growth,"S. cerevisiae deletion strains, locus YPL240C, strain hsp82, hits give low values",1.03
same,normalized growth,"S. cerevisiae deletion strains, locus YPL241C, strain CIN2, hits give low values",0.994
same,normalized growth,"S. cerevisiae deletion strains, locus YPL256C, strain CLN2, hits give low values",1.05
same,normalized growth,"S. cerevisiae deletion strains, locus YPR119W, strain clb2, hits give low values",1.02
same,normalized growth,"S. cerevisiae deletion strains, locus YPR141C, strain kar3, hits give low values",1.01
same,normalized growth,"S. cerevisiae deletion strains, locus YPR163C, strain tif3, hits give low values",1.02
same,normalized growth,"S. cerevisiae deletion strains, locus YPR167C, strain met16, hits give low values",1.04
same,normalized growth,"S. cerevisiae deletion strains, strain wtn01, hits give low values",1.03
same,normalized growth,"S. cerevisiae strains, strain wild type, hits give low values",0.814 (active)

# Reference: PubChem BioAssay AID1159580 (chemical genetic matrix, 2015)
